According to the supplement of paper PMC10849652:
Targets with a hit are over-represented here; the source holds about 8,800 in all. About 0.5% of all pairs of compound and target were hits. A number with no mark means an inactive call.

Assays:
Test in all cases: log2 fold change, soluble protein after heating vs DMSO (PISA); higher = thermal stabilisation; K562 lysate, 10 uM; active = over 0.2 and 3.5 SD of the protein, either way, in both replicates (recomputed)
ibrutinib = compound: C=CC(=O)N1CCC[C@@H](n2nc(-c3ccc(Oc4ccccc4)cc3)c3c(N)ncnc32)C1 [ibrutinib]
In short: (§1)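 Quantification was by TMTpro 16plex LC-MS/MS with equalised channel sums, applied to the supernatant after 21,000xg for 90 min. Samples were crude K562 extract at 1 mg/mL protein in PBS pH 7.4 with 1 mM MgCl2, treated with 10 μM compound for 30 min, heated for 3 min across 48°C-58°C, pooled and brought to 0.5% NP-40 at 4°C. Values are log-two fold changes in thermal stability relative to solvent controls, from duplicates.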

[1] = compound: CC(=O)c1cnc2ccc(-c3cc(Cl)c(O)c(Cl)c3)nc2c1N[C@H]1CC[C@H](CN(C)C)CC1
In short: as §1

ralimetinib = compound: CC(C)(C)Cn1c(N)nc2ccc(-c3[nH]c(C(C)(C)C)nc3-c3ccc(F)cc3)nc21 [ralimetinib]
In short: as §1

[2] = compound: CC(C)(O)CC(=O)NCCn1ccc2ncnc(Nc3ccc(Oc4cccc(C(F)(F)F)c4)c(Cl)c3)c21
In short: as §1

[3] = compound: CC(C)C1=C2N=C(C=C(N2N=C1)NCC3=CC=CC=C3)NCCCCCCN
In short: as §1

[4] = compound: CC1=C(C(CC(=O)N1)C2=CC=C(C=C2)C(F)(F)F)C(=O)NC3=C(C=C4C(=C3)C=NN4)F
In short: as §1

[5] = compound: CC1=C(C2=C(C=C1)C(=O)C3=CC=CC=C3N2CCCN)C
In short: as §1

[6] = compound: CC1=C(C=C(C=C1)NC(=O)C2=CC(=CC=C2)C(C)(C)C#N)NC3=CC4=C(C=C3)N=CN(C4=O)C
In short: as §1

[7] = compound: CC1=C(C=C(C=C1)NC(=O)C2=CC(=CC=C2)N(C)C)NC(=O)C3=CC=C(C=C3)O
In short: as §1

[8] = compound: CC1=CC=C(C=C1)SC2=C3C=C(SC3=CN=C2)C(=O)N
In short: as §1

vemurafenib = compound: CCCS(=O)(=O)Nc1ccc(F)c(C(=O)c2c[nH]c3ncc(-c4ccc(Cl)cc4)cc23)c1F [vemurafenib]
In short: as §1

[9] = compound: CCCS(=O)(=O)Nc1ccc(F)c(C(=O)c2c[nH]c3ncc(Cl)cc23)c1F
In short: as §1

barasertib = compound: CCN(CCCOc1ccc2c(Nc3cc(CC(=O)Nc4cccc(F)c4)[nH]n3)ncnc2c1)CCOP(=O)(O)O [barasertib]
In short: as §1

[10] = compound: CC[C@@H]1C(=O)N(C)c2cnc(Nc3ccc(C(=O)NC4CCN(C)CC4)cc3OC)nc2N1C1CCCC1
In short: as §1

volasertib = compound: CC[C@@H]1C(=O)N(C)c2cnc(Nc3ccc(C(=O)N[C@H]4CC[C@H](N5CCN(CC6CC6)CC5)CC4)cc3OC)nc2N1C(C)C [volasertib]
In short: as §1

[11] = compound: CCn1c(C(=O)N(C2CC2)C2CC2)cc2c3c(ncn3C)c(Nc3cc(C)n(C)n3)nc21
In short: as §1

[12] = compound: CCn1cc(-c2ccnc3[nH]c(-c4cccc(CN(C)C)c4)cc23)c(-c2ccc(NC(=O)N(C)C)cc2)n1
In short: as §1

[13] = compound: CN1CCC(CNc2ccc3ncc(-c4cccc(OC(F)(F)F)c4)n3n2)CC1
In short: as §1

saracatinib = compound: CN1CCN(CCOc2cc(OC3CCOCC3)c3c(Nc4c(Cl)ccc5c4OCO5)ncnc3c2)CC1 [saracatinib]
In short: as §1

sotrastaurin = compound: CN1CCN(c2nc(C3=C(c4c[nH]c5ccccc45)C(=O)NC3=O)c3ccccc3n2)CC1 [sotrastaurin]
In short: as §1

Sequence of UniProt Q8N6T3 (Q8N6T3 whole entry, looked up): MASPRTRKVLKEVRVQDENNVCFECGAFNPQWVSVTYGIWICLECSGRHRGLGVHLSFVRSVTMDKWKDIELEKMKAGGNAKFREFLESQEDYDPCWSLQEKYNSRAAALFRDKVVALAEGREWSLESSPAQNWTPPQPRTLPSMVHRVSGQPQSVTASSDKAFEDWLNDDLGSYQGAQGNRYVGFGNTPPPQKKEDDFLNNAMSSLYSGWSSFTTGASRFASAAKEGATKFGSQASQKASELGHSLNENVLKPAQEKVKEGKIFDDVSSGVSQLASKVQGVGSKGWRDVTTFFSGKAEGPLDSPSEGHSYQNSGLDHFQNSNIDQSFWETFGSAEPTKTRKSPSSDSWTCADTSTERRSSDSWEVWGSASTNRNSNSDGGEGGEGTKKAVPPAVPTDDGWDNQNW
Sequence of UniProt P39687 (P39687 whole entry, looked up): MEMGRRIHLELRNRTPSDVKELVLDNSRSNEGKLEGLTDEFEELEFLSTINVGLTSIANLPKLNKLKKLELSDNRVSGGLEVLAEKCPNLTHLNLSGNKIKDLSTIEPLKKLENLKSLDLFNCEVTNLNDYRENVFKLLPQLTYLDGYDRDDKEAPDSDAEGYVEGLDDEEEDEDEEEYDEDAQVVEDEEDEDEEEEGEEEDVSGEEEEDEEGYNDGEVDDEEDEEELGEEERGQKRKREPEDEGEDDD
Sequence of UniProt P31749 (P31749 whole entry, looked up): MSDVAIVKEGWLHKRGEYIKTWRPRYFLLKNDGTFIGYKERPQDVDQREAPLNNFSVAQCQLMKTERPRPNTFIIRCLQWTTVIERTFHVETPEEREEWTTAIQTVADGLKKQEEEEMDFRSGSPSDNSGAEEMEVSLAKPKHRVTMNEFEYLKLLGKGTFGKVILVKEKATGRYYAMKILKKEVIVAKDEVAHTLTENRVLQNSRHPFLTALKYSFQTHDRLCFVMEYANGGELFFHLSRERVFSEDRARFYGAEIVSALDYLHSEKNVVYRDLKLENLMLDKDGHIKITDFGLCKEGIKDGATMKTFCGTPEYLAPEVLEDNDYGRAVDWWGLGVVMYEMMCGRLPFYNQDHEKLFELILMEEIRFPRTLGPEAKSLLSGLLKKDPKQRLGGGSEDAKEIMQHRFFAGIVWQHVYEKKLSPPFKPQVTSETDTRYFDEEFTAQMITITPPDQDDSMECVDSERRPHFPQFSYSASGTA
Sequence of UniProt P33121 (P33121 whole entry, looked up): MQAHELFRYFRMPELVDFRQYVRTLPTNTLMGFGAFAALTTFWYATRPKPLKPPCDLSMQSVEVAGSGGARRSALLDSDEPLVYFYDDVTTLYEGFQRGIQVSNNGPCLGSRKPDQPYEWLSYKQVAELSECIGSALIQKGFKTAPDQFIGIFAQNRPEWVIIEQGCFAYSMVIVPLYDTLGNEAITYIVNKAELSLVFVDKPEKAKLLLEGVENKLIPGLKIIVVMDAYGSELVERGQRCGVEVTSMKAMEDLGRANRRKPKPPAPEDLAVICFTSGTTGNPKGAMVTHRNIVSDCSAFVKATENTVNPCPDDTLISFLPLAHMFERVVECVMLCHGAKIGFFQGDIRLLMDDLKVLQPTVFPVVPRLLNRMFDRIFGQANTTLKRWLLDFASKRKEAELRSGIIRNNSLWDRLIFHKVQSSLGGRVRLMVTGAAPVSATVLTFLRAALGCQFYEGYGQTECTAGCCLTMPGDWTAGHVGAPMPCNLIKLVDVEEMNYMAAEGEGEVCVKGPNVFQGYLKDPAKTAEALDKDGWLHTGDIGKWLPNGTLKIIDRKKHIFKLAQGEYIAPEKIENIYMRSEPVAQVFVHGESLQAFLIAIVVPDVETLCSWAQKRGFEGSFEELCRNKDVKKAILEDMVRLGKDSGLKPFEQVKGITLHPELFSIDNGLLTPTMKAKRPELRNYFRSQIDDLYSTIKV
Sequence of UniProt Q9NRW3 (Q9NRW3 whole entry, looked up): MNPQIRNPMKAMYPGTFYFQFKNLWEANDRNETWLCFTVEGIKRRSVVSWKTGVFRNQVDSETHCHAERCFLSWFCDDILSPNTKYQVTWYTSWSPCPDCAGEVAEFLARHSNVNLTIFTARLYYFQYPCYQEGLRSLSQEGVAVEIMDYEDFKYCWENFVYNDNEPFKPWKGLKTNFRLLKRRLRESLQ
Sequence of UniProt P17707 (P17707 whole entry, looked up): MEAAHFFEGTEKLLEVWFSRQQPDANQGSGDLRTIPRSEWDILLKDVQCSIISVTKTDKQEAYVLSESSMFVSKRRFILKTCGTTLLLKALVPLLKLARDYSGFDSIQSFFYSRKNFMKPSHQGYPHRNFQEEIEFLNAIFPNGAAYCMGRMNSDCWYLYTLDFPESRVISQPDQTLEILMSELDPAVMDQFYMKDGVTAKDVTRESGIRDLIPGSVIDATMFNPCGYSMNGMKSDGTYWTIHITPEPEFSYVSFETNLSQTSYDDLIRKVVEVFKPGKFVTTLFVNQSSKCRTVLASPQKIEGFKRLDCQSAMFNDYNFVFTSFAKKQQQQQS
Sequence of UniProt P28288 (P28288 whole entry, looked up): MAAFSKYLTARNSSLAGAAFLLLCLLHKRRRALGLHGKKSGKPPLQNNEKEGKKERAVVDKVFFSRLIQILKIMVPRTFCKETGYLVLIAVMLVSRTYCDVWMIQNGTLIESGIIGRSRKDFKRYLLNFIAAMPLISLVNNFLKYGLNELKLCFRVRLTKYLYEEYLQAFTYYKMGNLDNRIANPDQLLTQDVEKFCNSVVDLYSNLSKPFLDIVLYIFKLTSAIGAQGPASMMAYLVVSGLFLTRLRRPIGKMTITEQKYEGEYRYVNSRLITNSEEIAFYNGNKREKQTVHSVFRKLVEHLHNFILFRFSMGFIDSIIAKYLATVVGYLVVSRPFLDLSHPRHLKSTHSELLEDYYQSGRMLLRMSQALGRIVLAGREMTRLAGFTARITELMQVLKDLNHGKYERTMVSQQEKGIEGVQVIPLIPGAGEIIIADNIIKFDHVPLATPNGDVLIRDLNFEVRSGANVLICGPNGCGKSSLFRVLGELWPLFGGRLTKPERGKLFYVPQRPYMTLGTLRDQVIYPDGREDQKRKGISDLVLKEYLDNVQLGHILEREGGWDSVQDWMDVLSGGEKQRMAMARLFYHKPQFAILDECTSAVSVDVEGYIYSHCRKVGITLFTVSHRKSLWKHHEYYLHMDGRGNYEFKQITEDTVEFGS
Sequence of UniProt P00352 (P00352 whole entry, looked up): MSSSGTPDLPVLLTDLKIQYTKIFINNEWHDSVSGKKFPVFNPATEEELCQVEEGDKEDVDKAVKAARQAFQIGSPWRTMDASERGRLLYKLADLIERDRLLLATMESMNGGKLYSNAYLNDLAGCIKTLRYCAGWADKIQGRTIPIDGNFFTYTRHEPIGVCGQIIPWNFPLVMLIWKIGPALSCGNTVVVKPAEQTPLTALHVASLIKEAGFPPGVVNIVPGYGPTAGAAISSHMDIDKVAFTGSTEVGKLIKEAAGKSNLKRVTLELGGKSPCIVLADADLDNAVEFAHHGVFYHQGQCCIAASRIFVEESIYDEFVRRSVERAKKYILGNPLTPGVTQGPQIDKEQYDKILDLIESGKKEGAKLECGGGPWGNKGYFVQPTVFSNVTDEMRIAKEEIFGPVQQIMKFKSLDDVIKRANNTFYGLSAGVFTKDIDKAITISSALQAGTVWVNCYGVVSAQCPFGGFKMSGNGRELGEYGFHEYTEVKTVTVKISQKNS
Sequence of UniProt Q9NUQ8 (Q9NUQ8 whole entry, looked up): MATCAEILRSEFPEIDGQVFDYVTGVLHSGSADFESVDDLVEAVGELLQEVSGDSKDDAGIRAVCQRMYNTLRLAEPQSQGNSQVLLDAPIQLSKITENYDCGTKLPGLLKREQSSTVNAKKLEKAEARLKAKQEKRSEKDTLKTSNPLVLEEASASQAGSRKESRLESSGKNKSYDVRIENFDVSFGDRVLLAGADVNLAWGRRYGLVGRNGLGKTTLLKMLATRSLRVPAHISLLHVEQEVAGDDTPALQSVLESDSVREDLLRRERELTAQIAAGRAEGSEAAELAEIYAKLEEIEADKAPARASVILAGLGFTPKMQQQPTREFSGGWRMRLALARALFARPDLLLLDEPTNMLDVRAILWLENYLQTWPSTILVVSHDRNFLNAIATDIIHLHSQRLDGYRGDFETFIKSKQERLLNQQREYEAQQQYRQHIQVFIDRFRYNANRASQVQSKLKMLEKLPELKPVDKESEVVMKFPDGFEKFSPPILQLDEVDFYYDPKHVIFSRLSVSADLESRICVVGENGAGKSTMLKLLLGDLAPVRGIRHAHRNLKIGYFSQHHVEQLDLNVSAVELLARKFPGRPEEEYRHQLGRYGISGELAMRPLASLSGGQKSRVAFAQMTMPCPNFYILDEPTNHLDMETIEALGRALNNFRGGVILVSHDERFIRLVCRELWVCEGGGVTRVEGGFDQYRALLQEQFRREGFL
Sequence of UniProt Q01432 (Q01432 whole entry, looked up): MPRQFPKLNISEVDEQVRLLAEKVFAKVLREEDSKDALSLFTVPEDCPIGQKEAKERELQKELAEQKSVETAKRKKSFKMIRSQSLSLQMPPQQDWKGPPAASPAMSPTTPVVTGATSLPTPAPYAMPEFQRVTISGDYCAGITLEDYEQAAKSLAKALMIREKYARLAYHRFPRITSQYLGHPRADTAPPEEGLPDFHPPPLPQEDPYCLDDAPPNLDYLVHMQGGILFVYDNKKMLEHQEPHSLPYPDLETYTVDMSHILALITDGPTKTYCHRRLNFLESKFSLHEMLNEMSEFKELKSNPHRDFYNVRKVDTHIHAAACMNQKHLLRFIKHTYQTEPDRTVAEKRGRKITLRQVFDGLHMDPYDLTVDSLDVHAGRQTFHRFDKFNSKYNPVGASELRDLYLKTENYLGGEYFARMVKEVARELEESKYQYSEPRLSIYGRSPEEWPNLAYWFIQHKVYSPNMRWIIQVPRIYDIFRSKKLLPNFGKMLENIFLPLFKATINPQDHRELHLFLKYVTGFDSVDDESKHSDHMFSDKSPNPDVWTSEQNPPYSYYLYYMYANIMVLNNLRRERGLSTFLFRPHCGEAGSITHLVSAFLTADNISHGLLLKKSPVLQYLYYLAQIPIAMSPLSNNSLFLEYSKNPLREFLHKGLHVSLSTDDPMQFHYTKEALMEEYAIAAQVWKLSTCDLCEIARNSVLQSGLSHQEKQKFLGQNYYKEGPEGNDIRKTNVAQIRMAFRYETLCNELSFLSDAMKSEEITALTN

Row | Target | log2 fold change (ibrutinib) | log2 fold change [1] | log2 fold change (ralimetinib) | log2 fold change [2] | log2 fold change [3] | log2 fold change [4] | log2 fold change [5] | log2 fold change [6] | log2 fold change [7] | log2 fold change [8] | log2 fold change (vemurafenib) | log2 fold change [9] | log2 fold change (barasertib) | log2 fold change [10] | log2 fold change (volasertib) | log2 fold change [11] | log2 fold change [12] | log2 fold change [13] | log2 fold change (saracatinib) | log2 fold change (sotrastaurin)
1 | ABCF3 (UniProt Q9NUQ8) | 0.008 | 0.035 | 0.067 | 0.046 | -0.013 | 0.009 | -0.012 | -0.02 | 0.018 | 0.001 | 0.013 | 0.037 | 0.03 | -0.079 | -0.099 | 0.044 | 0.015 | -0.059 | -0.006 | 0.033
2 | ASNS (UniProt P08243) | 0.012 | 0.015 | -0.014 | 0.012 | 0.052 | -0.017 | 0.04 | 0.016 | 0.014 | 0.047 | -0.002 | -0.002 | 0.025 | -0.056 | -0.047 | 0.005 | 0.031 | -0.03 | 0.022 | 0.014
3 | ANKRD27 (UniProt Q96NW4) | 0.016 | -0.003 | -0.028 | -0.009 | 0.032 | 0.033 | -0.014 | 0.089 | 0.013 | -0.102 | -0.016 | 0.006 | 0.043 | 0.01 | -0.075 | 0.001 | -0.042 | -0.073 | 0.054 | -0.002
4 | AGO4 (UniProt Q9HCK5) | 0.034 | -0.035 | 0.022 | -0.011 | -0.049 | 0.025 | 0.05 | 0 | -0.013 | -0.024 | 0.033 | 0.003 | 0.04 | -0.003 | 0.017 | -0.003 | 0.036 | 0.041 | -0.011 | -0.021
5 | ARHGAP6 (UniProt O43182) | 0.081 | -0.008 | -0.018 | -0.038 | -0.017 | 0.101 | -0.007 | 0.002 | 0.01 | -0.018 | 0.074 | 0.038 | 0.116 | -0.038 | -0.107 | -0.014 | 0.072 | -0.139 | 0.031 | -0.049
6 | APOBEC3C (UniProt Q9NRW3) | -0.024 | -0.047 | 0.005 | -0.051 | -0.01 | 0 | -0.025 | 0.046 | 0.019 | -0.01 | -0.027 | 0.021 | -0.006 | 0.075 | -0.014 | -0.081 | -0.038 | 0.034 | 0.018 | 0.114
7 | ABCD3 (UniProt P28288) | -0.035 | -0.083 | -0.067 | 0.064 | 0.185 | 0.01 | -0.096 | -0.028 | -0.073 | -0.031 | 0.078 | 0.058 | 0.053 | -0.077 | -0.029 | -0.07 | -0.054 | 0.044 | -0.071 | 0.073
8 | AKT1 (UniProt P31749) | 0.028 | 0.013 | 0.005 | -0.023 | 0.009 | 0.003 | -0.009 | 0 | -0.006 | 0.019 | 0.071 | 0.011 | -0.023 | -0.019 | -0.026 | -0.031 | -0.068 | 0.055 | 0.055 | 0.051
9 | ARFGAP1 (UniProt Q8N6T3) | -0.118 | 0.06 | -0.018 | -0.203 | 0.019 | 0.408 | 0.136 | -0.062 | 0.061 | -0.045 | 0.063 | -0.01 | 0.225 | 0.204 | -0.02 | 0.171 | 0.001 | 0.029 | 0.056 | -0.07
10 | AMPD3 isoform 4 (UniProt Q01432) | 0.05 | 0.001 | 0.037 | -0.041 | -0.019 | -0.029 | 0.011 | 0.006 | -0.004 | -0.005 | -0.021 | 0.005 | 0.017 | -0.033 | -0.026 | -0.029 | 0.1 | -0.046 | 0.043 | 0.024
11 | ACSL1 (UniProt P33121) | 0.009 | 0.008 | -0.004 | -0.075 | 0.01 | 0.024 | 0.004 | -0.01 | 0.026 | -0.004 | 0.021 | 0.023 | 0.046 | -0.054 | -0.1 | 0.038 | -0.014 | -0.242 | -0.066 | -0.002
12 | ALDH1A1 (UniProt P00352) | 0.092 | 0.019 | 0.037 | 0.037 | -0.029 | 0 | 0.26 (active) | -0.005 | 0.028 | 0.011 | -0.027 | 0.001 | -0.014 | -0.016 | -0.005 | -0.052 | 0.051 | -0.09 | 0.272 | 0.001
13 | ANAPC7 (UniProt Q9UJX3) | -0.007 | 0.002 | 0.015 | -0.009 | 0.001 | 0.01 | 0.002 | 0.022 | 0.023 | 0.01 | -0.026 | 0.033 | -0.02 | -0.035 | -0.029 | 0.016 | -0.022 | -0.03 | 0.025 | -0.001
14 | ANP32A (UniProt P39687) | 0.003 | -0.003 | 0.002 | 0.188 | -0.041 | -0.029 | 0.079 | -0.025 | -0.046 | -0.018 | -0.025 | 0.052 | -0.007 | -0.011 | 0.006 | -0.008 | -0.085 | 0.062 | -0.033 | -0.002
15 | AMMECR1 (UniProt Q9Y4X0) | -0.021 | -0.008 | 0.006 | -0.016 | 0.014 | 0.009 | -0.01 | -0.003 | -0.027 | -0.039 | 0.067 | 0 | 0.008 | -0.019 | -0.03 | -0.026 | -0.012 | 0.032 | 0 | 0.008
16 | AMD1 (UniProt P17707) | -0.031 | 0.464 (active) | -0.02 | -0.013 | -0.054 | 0.019 | -0.015 | 0.155 | -0.023 | -0.119 | 0.096 | -0.01 | 0.064 | 0.036 | -0.014 | 0.117 | -0.129 | 0.127 | 0.013 | -0.002
